This note sets out measurements from PubChem BioAssay.

The test system of test [1] is Plasmodium falciparum Sir2 (PF13_0152, Sir2A). The test can be described thus: pfSir2 binders on small-molecule microarrays, primary screen, biochemical, small-molecule microarray, 635 nm fluorescence (AID 1098).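 Note: score merges spot fluorescence intensity with its signal-to-noise ratio.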 Particulars: small-molecule microarray binding, fluorescence 635 nm; higher = more signal.
The nature of test [2]: small-molecule microarray binders of probe aDKK1, primary screen, biochemical, biotinylated probe, 635/667 nm fluorescence (AID 1099).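 Note: score merges 667nm spot fluorescence with signal to noise across triplicate slides; reference of the scale not given here.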 Conditions: higher = more signal.
Test [3] in a line: small-molecule microarray binders of probe aCHRDL2, primary screen, biochemical, biotinylated probe, 635/667 nm fluorescence (AID 1100). Particulars: higher = more signal.
Test [4] can be described thus: splicing luciferase reporter signal modulators, primary screen, spliceosome inhibition project, cell-based, HEK293, splice +/- reporter (AID 1101).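 Note: HEK293 cells carrying a splicing-competent luciferase reporter gene; test concentration not given here.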 Particulars: luminescence, 24 h, higher = more signal, called active from +8 up or from −8 down. For orientation: Reporter assays use an easily measured gene product as a stand-in for the process of interest.
For test [5], the target named is Fibroblast growth factor 10 (Homo sapiens) (UniProt O15520). The test can be described thus: FGF10 binders on small-molecule microarrays, primary screen, biochemical, small-molecule microarray, 635 nm fluorescence (AID 1102). Particulars: FGF10 binding, fluorescence 635 nm, higher = more signal.
Test [6] has as its system glycogen synthase kinase-3 (GSK3A per assay name; protocol says GSK3B). The test can be described thus: GSK3 binders on small-molecule microarrays, primary screen, biochemical, small-molecule microarray, 635 nm fluorescence, GSK3A (AID 1103). Note: the record names both GSK3A and GSK3B. Conditions: small-molecule microarray binding, fluorescence 635 nm; higher = more signal.
In test [7] the target is Epidermal growth factor receptor (Homo sapiens) (UniProt P00533). The test can be described thus: EGFR binders on small-molecule microarrays, primary screen, biochemical, small-molecule microarray, 635 nm fluorescence (AID 1104).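 Note: score merges 667 nm emission intensity with spot signal to noise over triplicate slides.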 Particulars: EGFR binding, higher = more signal.
Test [8] addresses Follistatin-related protein 3 (Homo sapiens) (UniProt O95633). The test can be described thus: FSTL3 binders on small-molecule microarrays, primary screen, biochemical, small-molecule microarray, 635 nm fluorescence (AID 1105).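 Note: score merges emission near 667 nm and signal to noise per printed spot across three slides.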 Particulars: FSTL3 binding, higher = more signal.
Test [9] concerns the target Dickkopf-related protein 1 (Homo sapiens) (UniProt O94907). The test can be described thus: DKK1 binders on small-molecule microarrays, primary screen, biochemical, small-molecule microarray, 635 nm fluorescence scan (AID 1106).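 Note: score merges emission near 667 nm with signal to noise over three replicate slides.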 Conditions: DKK1 binding, higher = more signal.
Test [10] concerns Inhibin beta A chain (activin A). The test can be described thus: INHBA (activin A) binders on microarrays, primary screen, biochemical, small-molecule microarray, 635 nm fluorescence scan (AID 1107).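 Note: mouse activin A protein probed at 4.33 µg/mL on printed slides; score merges bound-protein fluorescence near 667 nm with spot signal-to-noise.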 Particulars: small-molecule microarray binding, higher = more signal.

Active and inactive are the calls of the source.

Sequence of Fibroblast growth factor 10 (Homo sapiens) (O15520 whole entry, looked up): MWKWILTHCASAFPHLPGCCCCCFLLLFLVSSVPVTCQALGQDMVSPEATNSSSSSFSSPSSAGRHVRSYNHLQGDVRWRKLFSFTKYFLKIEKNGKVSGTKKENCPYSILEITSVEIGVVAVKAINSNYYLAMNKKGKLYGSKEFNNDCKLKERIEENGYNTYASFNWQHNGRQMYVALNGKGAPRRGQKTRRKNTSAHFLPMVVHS
Sequence of Follistatin-related protein 3 (Homo sapiens) (O95633 whole entry, looked up): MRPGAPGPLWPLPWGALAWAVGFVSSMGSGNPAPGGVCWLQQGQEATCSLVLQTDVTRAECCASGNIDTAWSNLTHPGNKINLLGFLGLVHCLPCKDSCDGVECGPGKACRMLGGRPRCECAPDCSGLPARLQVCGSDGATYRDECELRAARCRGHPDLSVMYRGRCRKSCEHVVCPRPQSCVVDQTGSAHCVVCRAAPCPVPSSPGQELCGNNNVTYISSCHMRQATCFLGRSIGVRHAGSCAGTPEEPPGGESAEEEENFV
Sequence of Dickkopf-related protein 1 (Homo sapiens) (O94907 whole entry, looked up): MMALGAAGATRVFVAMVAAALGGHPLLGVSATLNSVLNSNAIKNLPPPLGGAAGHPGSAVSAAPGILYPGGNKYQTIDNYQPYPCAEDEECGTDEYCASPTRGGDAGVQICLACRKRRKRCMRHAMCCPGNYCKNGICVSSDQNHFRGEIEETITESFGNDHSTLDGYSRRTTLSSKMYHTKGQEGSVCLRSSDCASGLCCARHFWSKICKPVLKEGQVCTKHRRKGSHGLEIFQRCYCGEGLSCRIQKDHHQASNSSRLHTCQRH
Sequence of Epidermal growth factor receptor (Homo sapiens) (P00533 whole entry, looked up): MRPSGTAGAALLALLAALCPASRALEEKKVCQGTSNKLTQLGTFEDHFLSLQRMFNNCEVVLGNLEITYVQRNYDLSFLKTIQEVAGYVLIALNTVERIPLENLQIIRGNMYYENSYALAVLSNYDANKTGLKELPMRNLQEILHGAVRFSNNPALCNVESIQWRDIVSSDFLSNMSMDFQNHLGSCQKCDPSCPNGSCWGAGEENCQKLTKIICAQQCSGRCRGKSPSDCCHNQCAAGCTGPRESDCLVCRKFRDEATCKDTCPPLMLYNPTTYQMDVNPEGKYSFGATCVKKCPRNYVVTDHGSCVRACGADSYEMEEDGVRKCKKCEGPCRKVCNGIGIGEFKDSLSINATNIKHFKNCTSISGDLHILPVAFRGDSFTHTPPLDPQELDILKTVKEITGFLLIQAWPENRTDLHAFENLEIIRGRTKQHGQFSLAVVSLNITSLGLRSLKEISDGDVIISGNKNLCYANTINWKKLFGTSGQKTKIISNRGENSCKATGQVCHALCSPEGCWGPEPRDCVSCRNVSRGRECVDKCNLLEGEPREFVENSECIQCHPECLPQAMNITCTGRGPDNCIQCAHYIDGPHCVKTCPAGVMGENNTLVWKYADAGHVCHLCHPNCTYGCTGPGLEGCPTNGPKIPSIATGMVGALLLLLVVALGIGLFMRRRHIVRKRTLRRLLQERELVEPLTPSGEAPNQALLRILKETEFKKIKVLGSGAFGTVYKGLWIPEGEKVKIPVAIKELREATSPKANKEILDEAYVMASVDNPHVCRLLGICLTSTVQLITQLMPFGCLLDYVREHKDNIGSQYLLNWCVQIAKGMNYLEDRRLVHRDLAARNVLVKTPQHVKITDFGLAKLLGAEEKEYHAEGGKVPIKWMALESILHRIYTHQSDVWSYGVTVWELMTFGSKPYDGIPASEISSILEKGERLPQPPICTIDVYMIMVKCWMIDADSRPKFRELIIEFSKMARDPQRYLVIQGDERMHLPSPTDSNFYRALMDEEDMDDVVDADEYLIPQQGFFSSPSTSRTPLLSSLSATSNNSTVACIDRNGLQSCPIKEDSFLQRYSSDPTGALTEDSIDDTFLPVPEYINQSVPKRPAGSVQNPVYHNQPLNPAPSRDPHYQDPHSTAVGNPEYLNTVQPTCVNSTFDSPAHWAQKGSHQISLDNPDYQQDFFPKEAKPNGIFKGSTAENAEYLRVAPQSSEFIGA

`Oc1ccc2cc[n+](Cc3sc4ccccc4c3Cl)cc2c1`: the composite z-score was 0.23 in test [1]; 0.0518 in [2]; 0.799 in test [3]; 0.469 in [5]; -0.402 in test [6]; -0.0568 in test [7]. Moreover, the figures for the composite z-score in test [8], in [9] and in test [10] were 0.618, 0.481 and 1.28, respectively. In addition, the z-score in test [4] was -1.74 (inactive).
Regarding `[N-]=[N+]=Nc1ccccc1[C@@H]1OC(c2ccc(OCCCO)cc2)=N[C@]1(Cc1ccccc1)C(=O)N1CCOCC1`, the composite z-score amounted to 0.839 in test [1]; 1.05 in test [2]; 1.11 in test [3]; 1.39 in test [5]; 1.28 in test [6]; 0.308 in test [7]. Also, the composite z-score in test [8] came to 1.16; in test [9] it was 0.284; in [10], 0.904. In [4], the z-score was -1.15 (inactive).
In the case of `CCCC[C@@H]1C[C@H]1[C@@H](NC(=O)c1ccco1)c1ccccc1C(F)(F)F`, the composite z-score in test [1] was -0.323; in test [2] it was 2.11; in [3] it was 1.39; in test [5], 0.3; in test [6], -0.291; in [7], -0.127. Moreover, the composite z-score in test [8] is 0.449; in [9] it was -0.316; in test [10] it was 1.49. For the same compound, in [4], the z-score was -0.255 (inactive).
Turning to `C=CCNC(=O)[C@@H]1[C@H]2C(=O)O[C@H](c3ccccc3)[C@H](c3ccccc3)N2[C@H](c2ccc(OCCO)cc2)[C@@]12C(=O)Nc1ccc(C#CCC(C(=O)OC)C(=O)OC)cc12`, the composite z-score is 1.7 in [1]; 0.264 in test [2]; 0.171 in [3]; 1.23 in [5]; 1.27 in test [6]; -0.122 in [7]. Besides, the composite z-score in test [8] is 0.753; in [9], 0.335; in [10] it was 0.614. Also, the z-score in test [4] is -0.646 (inactive).
Regarding `COc1ccccc1CN1C(=O)c2ccccc2[C@@]2(Cc3ccccc3N(CC(C)C)C2=O)[C@@H]1c1ccc(CO)cc1`, the composite z-score in test [1] was -0.327; in test [2] it was -0.266; in test [3] it was 0.124; in test [5] it was -0.285; in test [6], -0.882; in test [7] it was -0.284. The values for the composite z-score in test [8], in [9] and in [10] were -0.0344, 0.0603 and 0.522, respectively. Further, the z-score in test [4] was -0.686 (inactive).
Regarding `O=C1C2C=CC(C(O)c3cc(C(F)(F)F)cc(C(F)(F)F)c3)N(n3cnnc3)C2C(=O)N1Cc1ccccc1` (stereo not given), the composite z-score in [1] was 0.716; in test [2], -0.0958; in test [3] it was 0.531; in test [5], -0.409; in test [6] it was -0.261; in [7], -0.165. The figures for the composite z-score in test [8], in [9] and in test [10] were -0.103, -1.17 and -0.301, respectively. The z-score in test [4] is -0.27 (inactive).
Take `COc1ccc(CCNC(=O)[C@@]2(C)c3ccccc3C(=O)N(C(C)C)[C@H]2c2ccc(CO)cc2)cc1`: the composite z-score in test [1] is 0.5; in test [2] it was 0.056; in test [3], -0.0776; in test [5], 0.558; in test [6] it was -0.0218; in test [7], 0.41. For the same compound, the figures for the composite z-score in test [8], in test [9] and in [10] were 0.335, 0.503 and 0.918, respectively. In addition, the z-score in test [4] is -0.36 (inactive).
Regarding `COc1cc2c(cc1OC)CN(C(=O)[C@@H]1[C@H]3C(=O)O[C@H](c4ccccc4)[C@H](c4ccccc4)N3[C@H](c3ccc(O)cc3)[C@@]13C(=O)Nc1ccccc13)CC2`, the composite z-score was 1.66 in [1]; -0.22 in [2]; 0.104 in [3]; 0.397 in test [5]; 1 in test [6]; -0.0444 in test [7]. Moreover, the values for the composite z-score in [8], in test [9] and in [10] were 0.346, 0.27 and -0.131, respectively. Further, the z-score in test [4] is -0.764 (inactive).
For the compound `C=CCOC(=O)[C@@H]1[C@H]2C(=O)O[C@H](c3ccccc3)[C@H](c3ccccc3)N2[C@H](c2ccc(OCCOC(=O)[C@H]3C[C@H]4C(=O)N5CCC[C@H]5C(=O)N4[C@H]3c3ccc(O)cc3)cc2)[C@@]12C(=O)Nc1ccc(I)cc12`, the composite z-score stood at 1.62 in test [1]; 0.158 in [2]; 0.0375 in test [3]; 1.17 in test [5]; 1.34 in [6]; 0.785 in [7]. Moreover, the composite z-score in [8] was 1.14; in [9] it was 0.986; in test [10], 0.379. In [4], the z-score is -1.27 (inactive).
Take `CN(C)C(=O)[C@@]1(CCS(=O)(=O)c2ccccc2)COC(c2ccc(OCCCO)cc2)=N1`: the composite z-score in test [1] is 0.656; in test [2], 0.476; in test [3], 0.977; in test [5], 0.314; in test [6], 0.476; in test [7], 0.0041. Besides, the composite z-score in [8] is -0.448; in test [9], -0.471; in test [10] it was 1.04. For the same compound, the z-score in [4] is -0.824 (inactive).
For the compound `CC(C)C[C@@H]1NC(=O)[C@@H]2C[C@H](C(=O)O)[C@H](c3cccc(OCCO)c3)N2C1=O`, the composite z-score in test [1] is 0.881; in [2], -0.212; in test [3] it was 0.598; in test [5], -0.246; in test [6], 0.12; in test [7], -0.242. Besides, the values for the composite z-score in [8], in test [9] and in test [10] were 0.152, -0.176 and -0.513, respectively. Moreover, in test [4], the z-score was -0.358 (inactive).
As to `CN(C)C(=O)[C@]1(Cc2ccccc2N=[N+]=[N-])N=C(c2ccc(OCCCO)cc2)O[C@@H]1c1ccccc1N=[N+]=[N-]`, the composite z-score in test [1] was 1.11; in [2] it was 1.72; in test [3] it was 1.01; in test [5], 0.885; in test [6] it was -0.0929; in test [7], 0.405. Besides, the composite z-score came out at 1.3 in test [8], 0.172 in test [9] and 1.14 in test [10]. The z-score in test [4] was -0.727 (inactive).
Regarding `O=C(CS)NCCCCCCNC(=O)[C@@H]1C[C@@H]2C(=O)NCC(=O)N2[C@@H]1c1cccc(OCCO)c1`, the composite z-score is 1.49 in test [1]; -0.293 in test [2]; 0.632 in test [3]; 0.331 in test [5]; 0.837 in test [6]; -0.149 in test [7]. Further, the composite z-score in test [8] is -0.16; in test [9] it was 0.139; in test [10], -0.755. In test [4], the z-score is 0.288 (inactive).
With `COC(=O)[C@@]1(Cc2ccc(F)cc2)[C@H]2c3cc(C(=O)N(C)C)n(Cc4ccc(Cl)c(C(F)(F)F)c4)c3C[C@H]2CN1C(=O)c1ccccc1`, the composite z-score in [1] was determined as 0.546; in test [2], 1.6; in test [3], 1.46; in test [5], 0.336; in test [6], 1.31; in [7], 0.175. The composite z-score in test [8] was 0.923; in [9], -0.473; in [10], 0.651. Also, the z-score in test [4] is -2.25 (inactive).
Regarding `O=C1OCCC/C=C\[C@H]2OC34C=CCN(Cc5ccccc5)C(=O)[C@H]3N(CCCO)C(=O)[C@@H]4C12` (stereo not given in full), the composite z-score in [1] is 1.26; in [2], -0.0379; in test [3], 0.794; in [5] it was -0.967; in test [6], -0.972; in [7] it was -1.55. Also, the composite z-score in [8] is -1.57; in test [9] it was -1.66; in test [10] it was -0.583. Besides, in test [4], the z-score was 0.422 (inactive).
`C=CCOC(=O)[C@H]1[C@@H]2C(=O)O[C@@H](c3ccccc3)[C@@H](c3ccccc3)N2[C@@H](c2ccc(OCCOC(=O)[C@H]3C[C@H]4C(=O)N[C@@H](CCCCN(C)C)C(=O)N4[C@H]3c3ccc(O)cc3)cc2)[C@]12C(=O)Nc1ccc(I)cc12`: the composite z-score in [1] amounted to 1.72; in [2], 0.193; in [3] it was 0.289; in test [5] it was 1.31; in [6], 1.32; in [7] it was 0.741. The composite z-score in [8] worked out at 1.41; in [9] it was 0.849; in [10] it was 1.29. Moreover, the z-score in test [4] was 0.426 (inactive).
For the compound `COc1cc2c(cc1O)C(c1cccs1)N(C)CC2` (stereo not given), the composite z-score in test [1] is 0.0826; in test [2], -0.287; in test [3], 0.0135; in test [5] it was -0.654; in [6] it was -0.995; in test [7], 0.0174. In addition, the composite z-score is -0.558 in test [8], -0.332 in test [9] and 0.0723 in test [10]. Also, the z-score in [4] is 0.153 (inactive).
